The record followed here is PubChem BioAssay (NCATS).

Where “and” joins values, the source holds several entries; their conditions need not be identical. Equal values may be shown once. Records with an inconclusive call do not appear. Calls of active or inactive are those of the source. Unless noted, calls come from the whole dose curve; as a rule, active = well fitted curve in the direction sought with a large enough effect; inconclusive = small, poorly fitted or top-dose-only effect, or another doubt; inactive = no such curve, though single readings can be large or run the other way.

Test [1] is described as follows: qHTS Assay for Identifying Gametocytocidal Compounds (AID 743244).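 For max response: % is set by controls: 0 for no effect and ±100 for the full control effect; actives lower the fluorescent signal which means gametocytes are killed.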 Note: potency is the fitted concentration of half-maximal effect. As to conditions: P. falciparum 3D7 stage III-V gametocytes, alamarBlue, 72 h; max response: stronger effect = lower value. In short, it runs like this: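 Fluorescence at Ex 525/Em 598 nm, recorded 24 h after alamarBlue addition, reports residual metabolic activity of 3D7 gametocytes (stages III–V) following 72 h compound exposure at 37 °C, 5% CO2.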

Test [2] is described as follows: qHTS profiling of the MIPE4 collection as inhibitors of Plasmodium falciparum (3D7) proliferation (AID 743344; call rule not given here;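 note: scaled between DMSO vehicle wells and 0.29 µM artemisinin as full inhibition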). As to conditions: P. falciparum 3D7 in erythrocytes, SYBR Green DNA fluorescence, 72 h; at 28.5 µM (top of the series) unless noted. In short, it runs like this: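 Erythrocytes infected with P. falciparum (0.3% parasitemia, 2.5% hematocrit) incubated with compounds 72 h at 37 C, 5% CO2. Lysis with saponin/Triton buffer containing SYBR Green I, overnight at room temperature in the dark; DNA fluorescence (485/535 nm) normalised to 0.29 uM artemisinin and DMSO.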

As to `CN1C(C(=O)Nc2ccccn2)=C(O)c2sccc2S1(=O)=O`, the max response in test [1] was 15.1% (inactive). Still for that read-out and setting: the same measure for `NC(=O)Cc1cccc(C(=O)c2ccccc2)c1N`: 5.12% (inactive). For the compound `O=C(O)c1cn(-c2ccc(F)cc2)c2cc(N3CCNCC3)c(F)cc2c1=O`, the max response in test [1] was 2.27% (inactive). The parasite growth, % of DMSO control in test [2] worked out at 92.9%. In the case of `O=C1CCc2ccc(OCCCCN3CCN(c4cccc(Cl)c4Cl)CC3)cc2N1`, the max response in test [1] was 0.257% (inactive). The compound also had a parasite growth, % of DMSO control in test [2] of 29.7%. For `N=C(N=C(N)N)N1CCOCC1`, in that order: 0.738% (inactive) and 106%.

Consider `O=C(O)c1cccc(-c2noc(-c3ccccc3F)n2)c1`, for which the max response in test [1] is -7.05% (inactive). Also, in test [2], the parasite growth, % of DMSO control was 93.9%. For `Cc1ccc(S(=O)(=O)NC(=O)NN2CC3CCCC3C2)cc1` (stereo not drawn), in that order: 2.23% (inactive) and 14%. In the case of `Cc1nccn1CC1CCc2c(c3ccccc3n2C)C1=O` (stereo not drawn), the max response in test [1] is -12.7% (inactive) and -3.64% (inactive). In test [2], this compound returned a parasite growth, % of DMSO control of 89.8%. As to `CN(C)C(=O)COC(=O)Cc1ccc(OC(=O)c2ccc(N=C(N)N)cc2)cc1`, the max response in test [1] is 10.2% (inactive). This compound also gave a parasite growth, % of DMSO control in test [2] of 75%. For `Nc1cc(C(Cl)=C(Cl)Cl)c(S(N)(=O)=O)cc1S(N)(=O)=O`, in test [1], the max response is 0.487% (inactive) and -9.48% (inactive). In test [2], this compound gave a parasite growth, % of DMSO control of 103%. `CCOC(=O)c1c(C)n(C)c2ccc(O)cc12`: in test [1], the max response was 2.91% (inactive). Moreover, the parasite growth, % of DMSO control in test [2] stood at 93.9%. For `Cc1ccc(C(=O)c2cc(O)c(O)c([N+](=O)[O-])c2)cc1`, in test [1], the max response was 2.67% (inactive). Moreover, the parasite growth, % of DMSO control in test [2] was 82.6%. In the case of `CC(C)[N+]1(C)[C@@H]2CC[C@H]1CC(OC(=O)C(CO)c1ccccc1)C2` (stereo partly drawn), the max response in test [1] was 6.21% (inactive) and -2.53% (inactive). Besides, in test [2], the parasite growth, % of DMSO control came to 82.2%. Regarding `COC(=O)N[C@H](C(=O)N[C@@H](Cc1ccccc1)[C@@H](O)CN(Cc1ccc(-c2ccccn2)cc1)NC(=O)[C@@H](NC(=O)OC)C(C)(C)C)C(C)(C)C`, in test [1], the max response is -11.7% (inactive). In test [2], this compound displayed a parasite growth, % of DMSO control of 7.5%.

With `Cc1cc2cc3c(C)cc(=O)oc3c(C)c2o1`, the max response in test [1] is 13.8% (inactive). Further, the parasite growth, % of DMSO control in test [2] came to 93%. For `Cc1cccc(CN2CCN(C(c3ccccc3)c3ccc(Cl)cc3)CC2)c1` (stereo not drawn), in that order: 0.914% (inactive) and 6.23%. For `C=C(c1ccc(C(=O)O)cc1)c1cc2c(cc1C)C(C)(C)CCC2(C)C`, in that order: 3.99% (inactive) and 70%. On the same counts, the results for `COc1c(O)cc2c(c1O)[C@@H]1O[C@H](CO)[C@@H](O)[C@H](O)[C@H]1OC2=O` are 0.91% (inactive) and 92.9%.

Take `CN(C)CCc1c[nH]c2ccc(Cn3cncn3)cc12`: in test [1], the max response is -0.403% (inactive). Also, in test [2], the parasite growth, % of DMSO control is 89.2%. For `Oc1ccc(OCc2ccccc2)cc1`, in that order: 3.93% (inactive) and 89.5%.

Consider `CCCCCCCCCCCCCCCCCCCCCCO`, for which the max response in test [1] is 23% (inactive). In test [2], this compound had a parasite growth, % of DMSO control of 94.9%. On the same counts, the results for `CN(c1nccc(=O)[nH]1)C1CCN(c2nc3ccccc3n2Cc2ccc(F)cc2)CC1` are 6.96% (inactive) and 23.2%.

Take `O=c1oc2cc(O)ccc2s1`: the max response in test [1] was -6.04% (inactive). For the same compound, the parasite growth, % of DMSO control in test [2] was found to be 85.1%. Consider `Cc1nc(-c2ccc(OCC(C)C)c(C#N)c2)sc1C(=O)O`, for which the max response in test [1] was 55.3% (inactive). The compound also came in with a parasite growth, % of DMSO control in test [2] of 64.2%.

Consider `O=C(O)c1cc(=O)c2c(OCC(O)COc3cccc4oc(C(=O)O)cc(=O)c34)cccc2o1`, for which the max response in test [1] is 10.5% (inactive). Also, the parasite growth, % of DMSO control in test [2] came out at 85.2%. For `CCC[C@@H]1C[C@@H](C(=O)N[C@@H]([C@H]2O[C@H](SC)[C@H](O)[C@@H](O)[C@H]2O)[C@@H](C)O)N(C)C1`, in that order: -9.02% (inactive) and 28.5%. On the same counts, the results for `O=C(O)CCNC(=O)c1ccc(N=Nc2ccc(O)c(C(=O)O)c2)cc1` are 7.5% (inactive) and 57.4%. For `CCC1=C(C)CN(C(=O)NCCc2ccc(S(=O)(=O)NC(=O)NC3CCC(C)CC3)cc2)C1=O` (stereo not drawn), in that order: 36.8% (inactive) and 98.4%. As to `Cc1cc(=O)oc2cc(O)ccc12`, in test [1], the max response was 14.2% (inactive). The same compound had a parasite growth, % of DMSO control in test [2] of 85.5%.

With `O=P(O)(O)C(O)(Cn1ccnc1)P(=O)(O)O`, the max response in test [1] is 13.2% (inactive). In test [2], this compound returned a parasite growth, % of DMSO control of 103% [at 9.64 µM]. Turning to `CC(C)Oc1ccc2c(=O)c(-c3ccccc3)coc2c1`, in test [1], the max response is -8.04% (inactive) and -1.57% (inactive). The same compound gave a parasite growth, % of DMSO control in test [2] of 75.9%. With `CCC(C)(Oc1ccc(C2(c3ccc(OC(C)(CC)C(=O)O)cc3)CCCCC2)cc1)C(=O)O` (stereo not drawn), in test [1], the max response is 16.5% (inactive). Also, the parasite growth, % of DMSO control in test [2] is 100%. `COC(=O)C1=C(C)NC(C)=C(C(=O)OCCCN2CCC(c3ccccc3)(c3ccccc3)CC2)C1c1cccc([N+](=O)[O-])c1` (stereo not drawn): the Potency in test [1] is 10 µM (active). This compound also showed a parasite growth, % of DMSO control in test [2] of 114%.

`CC(=O)NC[C@H]1CN(c2ccc(N3CCOCC3)c(F)c2)C(=O)O1`: the max response in test [1] is 1.95% (inactive). The compound also displayed a parasite growth, % of DMSO control in test [2] of 65.6%. For `CC1=C(C(=O)O)N2C(=O)[C@@H](NC(=O)[C@H](N)C3=CCC=CC3)[C@H]2SC1`, in that order: -5.14% (inactive) and 79.3%.
